According to PubChem BioAssay (NCATS):
Inconclusive results are not listed. Where a call stands in place of a potency, no number is given. The source made the active and inactive calls. Unless noted, calls come from the whole dose curve; as a rule, active = well fitted curve in the direction sought with a large enough effect; inconclusive = small, poorly fitted or top-dose-only effect, or another doubt; inactive = no such curve, though single readings can be large; an effect the other way counts as inactive or inconclusive.

What was measured:
Furin (Homo sapiens) = Furin (Homo sapiens) (UniProt P09958); assay: Furin counterscreen qHTS for Zika virus inhibitors (AID 1347149); note: nearly all actives have a fitted effect of over 70% in size; note: potency is the fitted concentration of half-maximal effect;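 for activity change, negative = inhibition: purified recombinant full-length human furin enzyme at 5 nM; fluorescence gain from furin cutting a BOC-RVRR-AMC peptide substrate over 15 min; top concentration of the series differs between compounds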
Sequence of Furin (Homo sapiens) (P09958 whole entry, looked up): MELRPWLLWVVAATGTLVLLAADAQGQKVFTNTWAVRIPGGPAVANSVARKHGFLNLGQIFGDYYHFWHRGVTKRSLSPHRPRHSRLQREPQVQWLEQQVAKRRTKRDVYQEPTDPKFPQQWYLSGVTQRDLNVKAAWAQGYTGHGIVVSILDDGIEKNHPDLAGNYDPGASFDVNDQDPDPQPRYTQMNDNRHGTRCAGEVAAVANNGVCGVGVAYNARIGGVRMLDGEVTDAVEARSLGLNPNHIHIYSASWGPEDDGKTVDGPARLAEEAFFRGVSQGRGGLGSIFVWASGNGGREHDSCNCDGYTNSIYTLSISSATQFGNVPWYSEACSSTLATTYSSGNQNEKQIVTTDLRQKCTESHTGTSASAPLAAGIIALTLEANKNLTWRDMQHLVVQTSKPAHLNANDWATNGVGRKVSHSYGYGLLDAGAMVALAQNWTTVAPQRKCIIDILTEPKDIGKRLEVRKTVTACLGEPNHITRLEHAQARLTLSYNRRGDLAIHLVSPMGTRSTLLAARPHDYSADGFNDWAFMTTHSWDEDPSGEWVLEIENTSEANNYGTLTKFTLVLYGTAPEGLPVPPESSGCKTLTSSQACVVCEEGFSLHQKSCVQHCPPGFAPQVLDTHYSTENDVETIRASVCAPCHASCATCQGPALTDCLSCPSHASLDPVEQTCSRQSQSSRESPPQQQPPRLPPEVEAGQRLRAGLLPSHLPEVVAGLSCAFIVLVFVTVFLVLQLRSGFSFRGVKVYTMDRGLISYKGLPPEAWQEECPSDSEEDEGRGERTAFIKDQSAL
Method in brief: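 Fluorogenic cleavage of BOC-RVRR-AMC (2 microM final, Km ~15 µM) was monitored (ex 340, em 450 nm) at 37C after 15 min RT preincubation of 5 nM furin with compounds in HEPES pH 7.0 buffer with CaCl2 and Triton X-100. Percent inhibition was fitted to a 4-parameter Hill curve.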

[1] = Confirmatory screen GU Rhodamine qHTS for Zika virus inhibitors qHTS (AID 1347157); note: nearly all actives have a fitted effect of over 70% in size; note: potency is the fitted concentration of half-maximal effect
Method in brief: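 In dose–response format, inhibition of unlinked protease (25 nM) was measured with 1.5 microM bis-peptide Rhodamine110 substrate. Aprotinin served as the intraplate control.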

[2] = Confirmatory screen NINDS Rhodamine qHTS for Zika virus inhibitors (AID 1347161); note: nearly all actives have a fitted effect of over 60% in size; note: potency is the fitted concentration of half-maximal effect;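 for activity change, negative = inhibition: purified Zika NS2B-NS3 protease with linked NS2B cofactor domain and Rhodamine110 peptide substrate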
Method in brief: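 Percent inhibition, normalized to uninhibited and enzyme-free controls, is fitted to a 4-parameter Hill equation. Fluorescence change comes from a 15-min cleavage of 1.5 microM bis-peptide Rhodamine110 substrate by 25 nM linked NS2B-NS3 at room temperature.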

[3] = Tertiary RLuc qRT-PCR qHTS assay for Zika virus inhibitors (AID 1347169); note: top concentration of the series differs between compounds; nearly all actives have a fitted effect of over 55% in size
Method in brief: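 Inhibition of ZIKV-RLuc replication in Vero cells, read as Renilla luminescence 1-1.5 hrs after live-cell substrate addition, following 48-72 hrs infection at MOI 1-2 in presence of compound.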

[4] = tested on: Zika virus NS2B-NS3 protease (linked construct); assay: 384 well plate NINDS Rhodamine confirmatory qHTS for Zika virus inhibitors (AID 1347164); note: potency is the fitted concentration of half-maximal effect; nearly all actives have a fitted effect of over 65% in size
Method in brief: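 Cleavage of Ac-LKRR-Rhodamine 110 (10 microM final) by linked protease (final 5, 30 or 60 nM) was followed as fluorescence at 485/538 nm after 25 min, room temperature, dark. Compounds preincubated ~15 min.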

[5] = target: Rap guanine nucleotide exchange factor 3 (Homo sapiens) (UniProt O95398); assay: Confirmatory qHTS for agonist of cAMP-regulated guanine nucleotide exchange factor 3 (EPAC1) (AID 1645881);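 note: EPAC1 catalysed release of BODIPY-GDP from Rap1B seen as fluorescence loss; nearly all actives have a fitted effect of over 75% in size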
Sequence of Rap guanine nucleotide exchange factor 3 (Homo sapiens) (O95398 whole entry, looked up): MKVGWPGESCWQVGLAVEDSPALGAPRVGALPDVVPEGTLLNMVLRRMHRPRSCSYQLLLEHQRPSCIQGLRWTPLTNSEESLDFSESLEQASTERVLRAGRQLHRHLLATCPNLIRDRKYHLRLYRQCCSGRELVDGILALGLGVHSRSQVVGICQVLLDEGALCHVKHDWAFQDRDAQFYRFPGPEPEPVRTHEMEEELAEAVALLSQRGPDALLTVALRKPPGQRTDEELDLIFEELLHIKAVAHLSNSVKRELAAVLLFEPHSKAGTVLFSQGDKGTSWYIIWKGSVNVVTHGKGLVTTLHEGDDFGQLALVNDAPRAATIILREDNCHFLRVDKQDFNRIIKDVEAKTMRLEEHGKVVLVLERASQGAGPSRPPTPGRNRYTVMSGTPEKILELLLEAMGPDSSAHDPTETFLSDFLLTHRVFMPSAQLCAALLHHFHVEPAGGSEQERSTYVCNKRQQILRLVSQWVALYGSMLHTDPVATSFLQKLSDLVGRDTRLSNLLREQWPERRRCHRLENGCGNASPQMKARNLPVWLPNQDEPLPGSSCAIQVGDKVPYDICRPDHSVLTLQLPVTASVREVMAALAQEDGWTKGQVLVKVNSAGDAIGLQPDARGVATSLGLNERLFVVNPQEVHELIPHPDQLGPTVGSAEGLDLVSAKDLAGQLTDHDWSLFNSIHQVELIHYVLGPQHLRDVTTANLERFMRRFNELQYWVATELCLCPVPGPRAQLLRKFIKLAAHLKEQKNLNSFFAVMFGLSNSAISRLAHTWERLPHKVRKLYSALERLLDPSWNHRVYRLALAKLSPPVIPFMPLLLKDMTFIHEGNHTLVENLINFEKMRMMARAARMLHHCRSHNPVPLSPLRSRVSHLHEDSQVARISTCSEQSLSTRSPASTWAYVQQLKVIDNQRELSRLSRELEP

[6] = target: Rap guanine nucleotide exchange factor 4 (Homo sapiens) (UniProt Q8WZA2); assay: Confirmatory qHTS for agonist of cAMP-regulated guanine nucleotide exchange factor 4 (EPAC2) (AID 1645884);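 note: nucleotide exchange releases bodipy-GDP from Rap1 and this lowers its fluorescence; nearly all actives have a fitted effect of over 65% in size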
Sequence of Rap guanine nucleotide exchange factor 4 (Homo sapiens) (Q8WZA2 whole entry, looked up): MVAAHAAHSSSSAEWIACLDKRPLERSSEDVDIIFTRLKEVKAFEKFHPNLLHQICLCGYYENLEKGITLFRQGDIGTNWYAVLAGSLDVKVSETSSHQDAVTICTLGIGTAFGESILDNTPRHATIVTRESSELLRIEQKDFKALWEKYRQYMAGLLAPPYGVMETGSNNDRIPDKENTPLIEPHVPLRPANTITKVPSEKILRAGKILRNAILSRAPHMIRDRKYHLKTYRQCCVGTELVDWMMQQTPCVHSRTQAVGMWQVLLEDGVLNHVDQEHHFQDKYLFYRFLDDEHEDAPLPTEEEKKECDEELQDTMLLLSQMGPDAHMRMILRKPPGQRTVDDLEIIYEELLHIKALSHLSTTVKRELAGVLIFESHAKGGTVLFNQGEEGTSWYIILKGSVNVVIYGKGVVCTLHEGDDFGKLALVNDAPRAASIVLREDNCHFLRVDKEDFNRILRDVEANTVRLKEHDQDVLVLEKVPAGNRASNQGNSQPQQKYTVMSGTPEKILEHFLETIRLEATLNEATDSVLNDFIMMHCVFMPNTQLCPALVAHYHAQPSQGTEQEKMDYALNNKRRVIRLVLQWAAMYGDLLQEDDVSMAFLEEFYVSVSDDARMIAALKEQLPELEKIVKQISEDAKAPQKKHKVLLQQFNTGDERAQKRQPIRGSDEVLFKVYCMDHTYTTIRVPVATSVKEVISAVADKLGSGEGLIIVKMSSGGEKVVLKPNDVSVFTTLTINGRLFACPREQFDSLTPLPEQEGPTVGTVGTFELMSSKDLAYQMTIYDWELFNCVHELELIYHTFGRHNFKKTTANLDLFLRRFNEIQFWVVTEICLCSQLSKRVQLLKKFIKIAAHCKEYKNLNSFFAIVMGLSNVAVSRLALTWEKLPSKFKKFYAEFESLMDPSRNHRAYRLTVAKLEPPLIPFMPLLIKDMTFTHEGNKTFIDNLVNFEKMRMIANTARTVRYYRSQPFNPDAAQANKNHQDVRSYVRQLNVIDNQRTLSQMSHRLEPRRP

[7] = target: Rap guanine nucleotide exchange factor 4 (Homo sapiens) (UniProt Q8WZA2); assay: Confirmatory qHTS for antagonist of cAMP-regulated guanine nucleotide exchange factor 4 (EPAC2) (AID 1645885); note: nearly all actives have a fitted effect of over 25% in size
[8] = target: Rap guanine nucleotide exchange factor 3 (Homo sapiens) (UniProt O95398); assay: Counterscreen qHTS for antagonist of cAMP-regulated guanine nucleotide exchange factor 3 (EPAC1) (AID 1645888);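 note: fluorescence loss as bound BODIPY-GDP is released from Rap1B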
Method in brief: (§1)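 Rap1B-BODIPY-GDP 250 nM + GDP 50 uM; cpds 7-pt, final 9.74 nM–152 uM (activator mode) or from 7.32 nM upwards (inhibitor mode); RT; FI 480/540 nm at 5 and 30 min, then ± cAMP, reread.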

[9] = target: Rap guanine nucleotide exchange factor 3 (Homo sapiens) (UniProt O95398); assay: Counterscreen qHTS for agonist of cAMP-regulated guanine nucleotide exchange factor 3 (EPAC1) (AID 1645889); note: nearly all actives have a fitted effect of over 40% in size
Method in brief: as §1

[10] = tested on: Zika virus NS2B-NS3 protease (linked); assay: 384 well plate NINDS AMC confirmatory qHTS for Zika virus inhibitors (AID 1347163); note: nearly all actives have a fitted effect of over 50% in size; note: potency is the fitted concentration of half-maximal effect;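 for activity change, negative = inhibition: linked protease at 5 30 or 60 nM final depending on run; fluorescence of AMC released from Ac-VKTGKR-AMC peptide cleaved by the protease; top concentration of the series differs between compounds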
Method in brief: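 Linked protease 5/30/60 nM final; cpds up to 1 mM final, ~15 min preinc. Substrate Ac-VKTGKR-AMC 30 microM final. RT, dark, 25 min; FI ex 355/em 460; normalized to no-enzyme/no-inhibitor ctrls.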

[11] = ZIKV-mCherry secondary qHTS for Zika virus inhibitors (AID 1347158); note: top concentration of the series differs between compounds
Method in brief: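 After overnight seeding at 37 °C, Vero cells receive compound and then ZIKV-mCherry (MOI 1). Following 48-72 h infection, cells are fixed, counterstained with Hoechst, and imaged; percent infected cells is derived from an mCherry intensity cut-off of 450 RFU.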

[12] = target: Cytochrome P450 3A4 (Homo sapiens) (UniProt P08684); assay: qHTS Assay for Activators of Cytochrome P450 3A4 (AID 885); note: nearly all actives have a fitted effect of over 65% in size
Sequence of Cytochrome P450 3A4 (Homo sapiens) (P08684 whole entry, looked up): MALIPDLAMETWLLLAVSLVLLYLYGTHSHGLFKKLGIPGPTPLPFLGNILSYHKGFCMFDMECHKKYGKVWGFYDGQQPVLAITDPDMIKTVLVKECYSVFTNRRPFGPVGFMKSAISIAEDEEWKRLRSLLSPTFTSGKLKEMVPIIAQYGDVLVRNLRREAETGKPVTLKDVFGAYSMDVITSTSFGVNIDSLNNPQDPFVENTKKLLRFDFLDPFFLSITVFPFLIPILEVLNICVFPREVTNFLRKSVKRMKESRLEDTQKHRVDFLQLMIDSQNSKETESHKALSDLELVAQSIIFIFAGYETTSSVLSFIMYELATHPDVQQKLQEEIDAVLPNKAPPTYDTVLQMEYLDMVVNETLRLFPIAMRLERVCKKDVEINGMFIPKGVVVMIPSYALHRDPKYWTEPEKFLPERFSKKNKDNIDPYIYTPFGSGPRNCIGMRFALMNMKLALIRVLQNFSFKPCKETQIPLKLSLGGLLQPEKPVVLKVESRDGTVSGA
Method in brief: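 Human CYP3A4 (20 nM) with Luciferin-PPXE at 25 uM (its KM) in 200 mM KPO4; 10 min compound preincubation, then NADPH regeneration and 60 min reaction at RT. Luciferin read by luminescence; normalized to 57 uM ketoconazole full inhibition.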

[13] = qHTS Assay for Lipid Storage Modulators (AID 1519; calls by dose curve); conditions: Drosophila S3 cells, BODIPY lipid droplet/cell ratio, laser cytometry, cells loaded with oleic acid
Method in brief: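 Cells seeded at 5,000 per well were treated with compounds over a concentration series and loaded with oleic acid (400 uM, as added). Lipid droplet fluorescence (488 nm excitation, 500-530 nm channel) was read by laser-scanning cytometry and normalized to 20 uM Triacsin C.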

With `CCOc1ccc(C(=O)Nc2ccccc2C(=O)OCc2cc(=O)n3nc(C4CC4)sc3n2)cc1` the Potency (Furin (Homo sapiens)) was “inactive”, the Potency [1] was “inactive” and the Potency [2] was “inactive”. The Potency [3] was “inactive”.
With `CCCc1nn2c(=O)cc(COC(=O)c3ccccc3NC(=O)c3ccc(Cl)cc3)nc2s1` the Potency (Furin (Homo sapiens)) was 41.8 µM (active), the Potency [1] was “inactive” and the Potency [2] was “inactive”.
With `O=C(O)CCc1ccc(-c2ccc(Cl)cc2)n1-c1cccc(C(F)(F)F)c1` the Potency (Furin (Homo sapiens)) was “inactive”, the Potency [1] was 7.08 µM (active) and the Potency [2] was 11.2 µM (active). The Potency [4] was 44.7 µM (active), the outcome [5] was “inactive” and the outcome [6] was “inactive”. The activity change, negative = inhibition [7] was 25.6% [at 12.7 µM] (inactive), the outcome [8] was “inactive” and the Potency [9] was “inactive”.
With `O=C(CNc1nnc(-c2ccc([S+](=O)([O-])N3CCCC3)cc2)n1-c1ccccc1)Nc1ccc(C(=O)O)cc1` the Potency (Furin (Homo sapiens)) was “inactive”, the Potency [1] was “inactive” and the Potency [2] was “inactive”.
In the case of `CCOC(=O)c1ccc(Nc2nc3ccccc3nc2NS(=O)(=O)c2ccc(Cl)cc2)cc1`, the Potency (Furin (Homo sapiens)) was “inactive”, the Potency [1] was 3.16 µM (active) and the Potency [2] was 3.55 µM (active). The Potency [10] was “inactive”.
For `O=C(OCC#CCSc1nnc(-c2cccc3ccccc23)o1)c1ccc(Cl)c(C(F)(F)F)c1`, the Potency (Furin (Homo sapiens)) was 52.7 µM (active), the Potency [1] was 25.1 µM (active) and the Potency [2] was “inactive”. The Potency [3] was “inactive”.
With `COc1ccc(S(=O)(=O)c2c(Nc3c(C)cccc3C)sc(C(=O)c3ccc4c(c3)OCO4)c2N)cc1` the Potency (Furin (Homo sapiens)) was 23.5 µM (active), the Potency [1] was “inactive” and the Potency [2] was “inactive”.
With `CCOc1ccccc1NC(=O)c1ccc2oc(=O)c(S(=O)(=O)c3ccc(F)cc3)cc2c1` the Potency (Furin (Homo sapiens)) was “inactive”, the Potency [1] was “inactive” and the Potency [2] was “inactive”. The Potency [3] was “inactive”.
For `O=C(COc1ccccc1F)Nc1ccccc1C(=O)OCc1cc(=O)n2nc(C3CC3)sc2n1`, the Potency (Furin (Homo sapiens)) was “inactive”, the Potency [1] was “inactive” and the Potency [2] was “inactive”.
For `O=C(O)Cn1nnc(-c2ccc(OCc3cccc(C(F)(F)F)c3)cc2)n1`, the Potency (Furin (Homo sapiens)) was “inactive”, the Potency [1] was 25.1 µM (active) and the Potency [11] was “inactive”. For the same compound, the Potency [2] was 8.91 µM (active), the Potency [4] was 112 µM (active) and the Potency [3] was “inactive”.
With `Cc1ccc2nc(NS(=O)(=O)c3ccc(Cl)cc3)c(Nc3ccc(C(=O)O)cc3)nc2c1` the Potency (Furin (Homo sapiens)) was “inactive”, the Potency [1] was 3.55 µM (active) and the Potency [2] was 3.16 µM (active). For the same compound, the Potency [10] was 141 µM (active) and the Potency [4] was 12.6 µM (active).
In the case of `Cc1c(Cl)cccc1NC(=O)CSc1ncccc1C(=O)Oc1ccccc1Cl`, the Potency (Furin (Homo sapiens)) was “inactive”, the Potency [1] was “inactive” and the Potency [2] was “inactive”. For the same compound, the Potency [3] was “inactive”.
In the case of `CC(C)c1nn2c(=O)cc(COC(=O)c3ccc(NC(=O)c4cccs4)cc3)nc2s1`, the Potency (Furin (Homo sapiens)) was “inactive”, the Potency [1] was “inactive” and the Potency [2] was “inactive”. The Potency [3] was “inactive”.
With `COc1ccc(-c2cc(=O)c3c(O)cc(O)c(-c4cc(-c5cc(=O)c6c(O)cc(O)cc6o5)ccc4OC)c3o2)cc1` the Potency [12] was “inactive”, the activity change, negative = inhibition ([13]; at 57.5 µM (top of the series)) was 6.01% (inactive) and the max response ([13]; measured here: cell count channel max response) was -20.7%. For the same compound, the max response ([13]; measured here: lipid channel max response) was -15.6%, the Potency (Furin (Homo sapiens)) was “inactive” and the Potency [1] was 25.1 µM (active). The Potency [2] was 25.1 µM (active), the Potency [10] was 112 µM (active) and the Potency [3] was “inactive”.
In the case of `Cc1oc2c(cc(NS(=O)(=O)c3ccc(Br)cc3)c3ccccc32)c1C(=O)OCc1ccccc1`, the Potency (Furin (Homo sapiens)) was “inactive”, the Potency [1] was 31.6 µM (active) and the Potency [11] was “inactive”. The Potency [2] was 39.8 µM (active) and the Potency [4] was 63.1 µM (active).
For `Cc1ccc(NC(=O)CSc2ncccc2C(=O)Oc2ccccc2Cl)cc1Cl`, the Potency (Furin (Homo sapiens)) was “inactive”, the Potency [1] was “inactive” and the Potency [2] was “inactive”.
With `O=C(O)c1ccc(NS(=O)(=O)c2ccc(Cl)c(C(=O)Nc3ccccc3)c2)cc1` the Potency (Furin (Homo sapiens)) was “inactive”, the Potency [1] was “inactive” and the Potency [2] was “inactive”. For the same compound, the Potency [3] was “inactive”.
In the case of `O=C(OCc1cccc(C(F)(F)F)c1)c1ccc(-c2nnn(Cc3ccc(F)cc3)n2)cc1`, the Potency (Furin (Homo sapiens)) was “inactive”, the Potency [1] was “inactive” and the Potency [2] was “inactive”. The Potency [3] was “inactive”.
In the case of `COC(=O)c1ccc([C@H]2Nc3ccc(S(=O)(=O)Nc4ccc(C)cc4)cc3[C@H]3C=CC[C@H]32)cc1`, the Potency (Furin (Homo sapiens)) was “inactive”, the Potency [1] was 25.1 µM (active) and the Potency [11] was “inactive”. For the same compound, the Potency [2] was 17.8 µM (active), the Potency [4] was 100 µM (active) and the Potency [3] was “inactive”.
With `Cc1ccc(-c2nnc(Nc3ccc(O)cc3)c3ccccc23)cc1S(=O)(=O)NCc1nc2ccccc2[nH]1` the Potency (Furin (Homo sapiens)) was “inactive”, the Potency [1] was “inactive” and the Potency [2] was “inactive”.
In the case of `O=C(Nc1ccccc1C(=O)OCc1cc(=O)n2nc(C3CC3)sc2n1)c1ccc(Cl)cc1`, the Potency (Furin (Homo sapiens)) was 41.8 µM (active), the Potency [1] was “inactive” and the Potency [2] was “inactive”. For the same compound, the Potency [3] was “inactive”.
In the case of `CCOC(=O)c1c(-c2ccc(C)cc2)csc1NC(=O)c1cc(-c2ccc(Cl)cc2)on1`, the Potency (Furin (Homo sapiens)) was “inactive”, the Potency [1] was “inactive” and the Potency [2] was “inactive”. For the same compound, the Potency [3] was “inactive”.
With `COC(=O)C1=C(c2ccccc2)c2ccccc2S(=O)(=O)N1CC(=O)Nc1ccccc1C(F)(F)F` the Potency (Furin (Homo sapiens)) was “inactive”, the Potency [1] was “inactive” and the Potency [2] was “inactive”.
For `O=C(CNC(=O)c1ccc(Cl)cc1)OCc1cc(=O)n2nc(C3CCCCC3)sc2n1`, the Potency (Furin (Homo sapiens)) was “inactive”, the Potency [1] was “inactive” and the Potency [2] was “inactive”. The Potency [3] was “inactive”.
With `O=C(Nc1ccc(C(=O)OCc2cc(=O)n3c4c(sc3n2)CCCC4)cc1)c1cccc(F)c1` the Potency (Furin (Homo sapiens)) was 46.9 µM (active), the Potency [1] was “inactive” and the Potency [2] was “inactive”.
For `COC(=O)c1ccc(NC(=O)CSc2ccc(-c3sc(-c4ccccc4)nc3C)nn2)cc1`, the Potency (Furin (Homo sapiens)) was 46.9 µM (active), the Potency [1] was “inactive” and the Potency [2] was “inactive”. For the same compound, the Potency [3] was “inactive”.
In the case of `Cc1cc(NC(=O)c2ccc(Cl)c(Cl)c2)ccc1-c1cc2ccccc2oc1=O`, the Potency (Furin (Homo sapiens)) was 66.3 µM (active), the Potency [1] was 44.7 µM (active) and the Potency [2] was 31.6 µM (active). The Potency [10] was “inactive” and the Potency [3] was “inactive”.
In the case of `CC(C)OC(=O)c1ccc(NC(=O)CSc2nc(-c3cccs3)cc(C(F)(F)F)n2)cc1`, the Potency (Furin (Homo sapiens)) was 52.7 µM (active), the Potency [1] was “inactive” and the Potency [2] was “inactive”. For the same compound, the Potency [3] was “inactive”.
